PubChem BioAssay AID590 (National Center for Advancing Translational Sciences (NCATS), 2007)
In all, about 59,000 compounds went through this assay and about 6,500 (11%) were called active. About 15% were inconclusive and are not listed. No stated cut-off is given here; in the data, active means max dye-equivalent concentration above about 10 nM; inconclusive means mostly about 1.1 nM to 9.6 nM; inactive means weaker than that. The list comes from a sample in which actives are over-represented; it also holds similar structures and randomly drawn compounds.

Experiment: qHTS Assay for Spectroscopic Profiling in A350 Spectral Region
Details: Compound autofluorescence, 340/450 nm, Alexa 350 dye-equivalents; stronger effect = higher value

Structure (SMILES)	max dye-equivalent concentration
COc1ccccc1C(=O)NCCn1cc(SCC(=O)NCc2ccco2)c2ccccc21	inactive
c1ccc2sc(SCCSc3nc4ccccc4s3)nc2c1	inactive
Cc1nnc(SCC(=O)N2CCc3ccccc32)n1-c1ccccc1	inactive
CCCn1nnc2sc3c(c2c1=O)CCC(C)C3 (stereo unspecified)	32 nM (active)
CC1=C2C(=O)OC(c3ccoc3)C2(C)CCC1 (stereo unspecified)	inactive
COc1ccc(NS(=O)(=O)c2ccc(NC(=O)C(C)(C(F)(F)F)C(F)(F)F)cc2)nn1	23 nM (active)
O=C(/C=N/O)Nc1ccccc1	inactive
COc1ccc(C(=O)N/N=C2/C(=O)c3c(C)cc(C)cc3CC2(C)C)cc1	inactive
CCCn1c(SCC(N)=O)nnc1C(C)C	inactive
Cc1ccc(-c2csc3nnc(SCC(=O)NCc4ccco4)n23)cc1	inactive
CCOC(=O)Cc1csc(NC(=O)C(C)(C)C)n1	inactive
O=c1ccc2cc(S(=O)(=O)N3CCN(c4ccccc4)CC3)ccc2o1	inactive
CC(C)c1ccc(N2CC(C(=O)Nc3nccs3)CC2=O)cc1 (stereo unspecified)	inactive
Cc1cc(C)c2c(n1)nn1c(N3CCN(c4cccc(Cl)c4)CC3)cc(C)nc21	110 nM (active)
CCOC(=O)c1sc(=S)n(-c2cccc(OC)c2)c1N	inactive
Cc1csc(NC(=O)CN2CCCCCC2)n1	inactive
COC(=O)c1ccccc1NC(=O)C1CCN(S(=O)(=O)c2cc(OC)ccc2OC)CC1	inactive
CC(C)C(=O)N1CCN(c2nc(-c3ccccc3)c3c(c2C#N)CC(C)(C)OC3)CC1	200 nM (active)
CC(C)(C)n1nnnc1C(c1ccc2ncccc2c1)N1CCSCC1 (stereo unspecified)	inactive
FC(F)(F)c1ccccc1-c1nc(-n2ccnc2)c2ccccc2n1	inactive
CCCC(=O)N1c2ccc(-c3csc(N)n3)cc2CC1C (stereo unspecified)	inactive
Cc1nc2nc[nH]n2c(=O)c1NC(=O)c1cccc(OCC(C)C)c1	inactive
CC[C@]1(O)CC2CN(CCc3c([nH]c4ccccc34)[C@@](C(=O)OC)(c3cc4c(cc3OC)N(C=O)[C@H]3[C@@](O)(C(=O)OC)[C@H](OC(C)=O)[C@]5(CC)C=CCN6CC[C@]43[C@@H]65)C2)C1 (stereo partly specified)	inactive
Cn1c(=O)[nH]c(=O)c2c1nc(N1CCCCCC1)n2CC(=O)c1ccccc1	inactive
CCOC(=O)CNC(=O)c1nn(-c2cccc(OC)c2)c(=O)c2ccccc12	inactive
O=C1CCCC2=C1C(c1cccs1)n1nc(SCc3ccccc3)nc1N2 (stereo unspecified)	110 nM (active)

Structure (SMILES)	max dye-equivalent concentration
O=C1NC(=O)[C@@](Cc2ccccc2)(c2cccnc2)N1	inactive
O=C(OC1CCOC1=O)c1ccc(-c2nc3ccccc3s2)s1 (stereo unspecified)	1100 nM (active)
Cc1ccc(C(=O)O)cc1S(=O)(=O)NCC1CCCO1 (stereo unspecified)	inactive
O=C(c1cccnc1NCc1ccccc1)N1CCOCC1	inactive
CS(=O)(=O)c1ccc2nc(NC(=O)CN3CCCCCC3)sc2c1	inactive
COc1cc2nc(N3CCN(C(=O)[C@@H]4CCCO4)CC3)nc(N)c2cc1OC	830 nM (active)
Clc1ccccc1-c1cc(NCCN2CCOCC2)ncn1	inactive
CN(C)c1ccc(NC(=O)c2ccncc2)c2ccccc12	inactive
O=S(=O)(O)c1nc2ccccc2n1Cc1ccc(Cl)cc1Cl	inactive
O=C1c2ccccc2C(=O)N1CCCSc1ccccc1	inactive
O=C(NCCc1ccc2c(c1)OCCO2)c1cc2ccccc2o1	inactive
Cc1ccc(N2CCN(c3ccc(C)cc3)C2c2ccccn2)cc1	inactive
C=C(C)c1cccc(C(C)(C)NC(=O)N2CCN(c3ncccn3)CC2)c1	inactive
COc1ccccc1NC(=O)C1=C(C)Nc2nnnn2C1c1cccc(Br)c1 (stereo unspecified)	inactive
O=C(Oc1cccnc1)c1cc2ccccc2oc1=O	96 nM (active)
O=C(CSc1nc(-c2ccco2)cc(C(F)(F)F)n1)NCc1cccs1	inactive
CCn1ccnc1C[C@@H]1COc2ccccc2O1	inactive
CCCN(CCC)CCNC(=O)c1cc2c(C)nc3ccccc3c2o1	18 nM (active)
C=CCn1c(COc2cccc3cccnc23)nnc1SCC(=O)OC	inactive
O=C(COc1ccc2oc3c(c2c1)CCCC3)Nc1ccccn1	inactive
Cc1cc(C)n(-c2ccc(Cl)c(C(=O)O)n2)n1	inactive
O=C(Nc1ncccn1)c1cccs1	inactive
CN(C)CCNC(CC(=O)Nc1ccc(Cl)c(Cl)c1)C(=O)O (stereo unspecified)	inactive
CC(C)C(c1nnnn1Cc1ccccc1)N1CCC(C(N)=O)CC1 (stereo unspecified)	inactive
FC(F)(F)c1cc(-c2cccs2)nc(NCc2ccco2)n1	16 nM (active)
